Measured values from ChEMBL document CHEMBL4513216, “Probing the Open Global Health Chemical Diversity Library for Multistage-Active Starting Points for Next-Generation Antimalarials” (ACS Infect Dis, 2020).
The whole screen tested about 68,000 compounds, of which about 2,700 (4%) showed an effect of 50% or more. What follows is part of a selection rich in strong results, with near analogues and random picks from the rest.

Tested on: Plasmodium berghei
Experiment: Screen against P. berghei liver stage (PbLuc), transformed with Luciferase, at 2uM
Format: functional, HepG2
Settings: tested at 2 uM

Structure (SMILES)	INHIBITION [%]
Cc1ccc(C)c(OC(C)C(=O)NCCNc2cccnc2)c1 (stereo not drawn)	33.36
N#Cc1ccc(C(=O)N2CCC(Oc3ccc(C#N)cn3)CC2)cc1	20.49
CC(C)N1CCC(CC(=O)NCc2cc(O)ncn2)CC1	12.17
Cc1noc([C@H]2COC[C@H]3CN(C(=O)Cc4ccc(F)cc4)C[C@H]32)n1	11.08
O=C(NCc1ccco1)[C@H]1C[C@@H]2CCN(c3nncs3)C[C@H]2O1	-2.66
CC(C)CN1CCOC[C@H](Oc2ccc(S(C)(=O)=O)cc2)C1	-36.65
Cc1ccc(C2NC(=O)c3cc(C(C)C)sc3N2)cc1 (stereo not drawn)	46.98
Cc1nccn1C1CCCN(C(=O)c2sccc2-n2cnnn2)C1 (stereo not drawn)	-13.92
Cc1cc(C)n(C2CCN(Cc3c(-c4cc(C)on4)nn(C)c3Cl)C2)n1 (stereo not drawn)	-11.77
CCc1cc(C(=O)N[C@@H]2CC[C@@H](N3CCOCC3)[C@@H]2O)no1	-49.75
Cc1nc2c(c(N(C)CC3Cc4ccccc4CN3C)n1)CCNCC2 (stereo not drawn)	57.75
O=C(CCC1CCCO1)NCc1ccccc1Cn1cncn1 (stereo not drawn)	64.16
COCCN1CCN(Cc2noc(C3CC3)n2)CC1C (stereo not drawn)	53.03
CCn1c(CN2CCCC(O)(c3ccc(F)cc3)CC2)cnc1SC (stereo not drawn)	49.87
Cc1nc(CN2CCN(c3nc4c(s3)c(C)nn4C)CC2)cs1	36.88
c1ccc(-c2nnn3c2COC(CNCC2CC2)C3)cc1 (stereo not drawn)	14.48
Cc1ccccc1CCC1CCCN(Cc2nnc(-c3ccco3)o2)C1 (stereo not drawn)	55.7
Cn1ccnc1CN(CCO)C(=O)c1cnc2ccccc2c1	29.71
Cc1nnc([C@]23COC[C@H]2CN(Cc2cccs2)C3)o1	27.73
CC(OCC1CC1)C(=O)Nc1cccc(C(=O)Nc2ccccn2)c1 (stereo not drawn)	-5.74
CSc1ccc(C(=O)C2CCCN(C(=O)Cn3cnnn3)C2)cc1 (stereo not drawn)	41.68
CSc1ccc(C(CC(=O)O)NC(=O)c2cc(C)on2)cc1 (stereo not drawn)	-70.44
O=C(O)c1nnn(-c2ccccc2F)c1-c1ccncc1	37.61
CCN1CCC(CNC(=O)C(c2ccccc2F)N(C)C)(N(C)C)CC1 (stereo not drawn)	46.58
CN(C)c1ccc(CN(CCCn2ccnc2)Cc2c[nH]cn2)cc1	18.15
O=c1[nH]c(-c2ccc(Cl)cc2)nc2c1CCNC2	57.21
CC(C)OCCN1CCC(C(=O)c2cc(F)ccc2F)CC1	50.76

Structure (SMILES)	INHIBITION [%]
CCCSc1ccccc1NC(=O)N1CCC(N2CCSCC2)CC1	27.05
Cn1nc(C2CCCN2)c2c(C(=O)NC3CC3)cc(C3CC3)nc21 (stereo not drawn)	11.43
CCc1csc(C2CCCN(C(=O)c3ccc(=O)n(C)n3)C2)n1 (stereo not drawn)	26.51
CC1CCN(C(=O)c2cccc3ncccc23)CC1	-29.11
Fc1ccc(CNc2ccccc2Cn2cncn2)cc1	32.93
CC(C)(C)C(=O)N1CCC(n2cc(C3(O)CCCC3)nn2)CC1	-21.47
CCOCC1CN(Cc2ccco2)Cc2nccn2C1 (stereo not drawn)	-7.76
CC(C)NC1CCc2[nH]c(=O)ccc2C1 (stereo not drawn)	-13.79
CN1CCCCC1Cc1nc2c(cc1C(N)=O)CCC2 (stereo not drawn)	62.39
O=C(c1cccnc1)N1CCC(Oc2cccc(C(F)(F)F)c2)CC1	45.82
CN(Cc1ccccc1)C(=O)[C@@H]1Cc2[nH]cnc2CN1C	4.59
CN(Cc1ccc(F)cc1F)Cc1cc2c(cc1Br)OCCO2	45.66
COCCN1C[C@H]2CN(Cc3cccc(OC)c3)CCN2C1=O	36.44
CCS(=O)(=O)N1CCC2(CCCN(Cc3ccc(F)c(F)c3)C2=O)C1 (stereo not drawn)	50.59
CCn1c(CN2CCN(CC(N)=O)CC2)nc2c(F)cccc21	27.55
Cc1cccc(C(=O)N2CCCC(Cc3cncc4ccccc34)C2)n1 (stereo not drawn)	33.77
Cc1nc(CCN)cc(N2CCC(O)(c3ccc(Cl)cc3)CC2)n1	11.38
O=C(NCc1cccs1)[C@H]1CC[C@@H]2[C@@H](CCN2c2ncccn2)O1	-23.39
CCC(CNC(=O)Cc1c(C)noc1C)N1CCCC1 (stereo not drawn)	-15.63
O=C(NCC1CCC2(CCNCC2)O1)C1CC1 (stereo not drawn)	24.36
CC(C)Cc1nc(CCn2cncn2)n(-c2ccc3c(c2)OCCO3)n1	61.14
CC1CCc2nn(CCNC(=O)c3cccs3)c(=O)cc2C1 (stereo not drawn)	28.82
CC(C)NC(=O)c1cc(-c2ccc(S(C)(=O)=O)cc2)c2cnn(C)c2n1	10.93
Cc1ccccc1C1(CNC(=O)CCN2C(=O)CCC2=O)CC1	26.76
Cc1nnsc1C(=O)N1C[C@@H]2CC[C@H]1CN(c1cnccn1)C2	28.73
c1ccc(CCN2CCOC(Cn3cccn3)C2)nc1 (stereo not drawn)	23.71
